# Data: PubChem BioAssay
# Inconclusive results are not listed. The list shows a part of the results. Active and inactive are the calls of the source.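 Rule for the calls, unless noted: active = GFP response above 150% of the DMSO control; inconclusive = fewer than 70 events counted in any yeast strain; inactive = the rest.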
# Legend:
# [1] = molecular target: Regulator of G-protein signaling 16 (Homo sapiens) (UniProt O15492); assay: modulators of RGS–Galpha-o binding, primary screen, biochemical, multiplexed beads, flow cytometry, RGS4/7/8/16/19 (AID 1504); settings: multiplexed bead flow cytometry, measured here: RGS16 interaction, at 10 µM;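 note: fluorescently labeled Galpha-o bound to GDP with aluminium fluoride binding biotinylated RGS beads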
# [2] = molecular target: Regulator of G-protein signaling 19 (Homo sapiens) (UniProt P49795); assay: as above; settings: multiplexed bead flow cytometry, measured here: RGS19 interaction, at 10 µM
# [3] = molecular target: Regulator of G-protein signaling 7 (Homo sapiens) (UniProt P49802); assay: as above; settings: multiplexed bead flow cytometry, measured here: RGS7 interaction, at 10 µM
# [4] = molecular target: Regulator of G-protein signaling 8 (Homo sapiens) (UniProt P57771); assay: as above; settings: multiplexed bead flow cytometry, measured here: RGS8 interaction, at 10 µM
# [5] = disruption of biotin probe capture by avidin, counter-screen for RGS protein interaction modulators, biochemical, flow cytometry, bead-based (AID 1783;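 active = inhibition above 50%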;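 note: median green fluorescence of gated singlet beads compared with DMSO control wells; 0% = DMSO wells and 100% = complete loss of bead fluorescence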); settings: streptavidin beads, fluorescein-biotin binding; at 10 µM, stronger effect = higher value
# [6] = molecular target: Guanine nucleotide-binding protein G(o) subunit alpha (Homo sapiens) (UniProt P09471); assay: RGS8-Galphao binding modulators, confirmation, biochemical, multiplexed bead flow cytometry, single concentration (AID 1836; in the data active = binding response below about 72% or above about 130%; inactive = in between;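 note: Galphao activated as GDP AlF4 complex before binding bead RGS8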); settings: bead-based flow cytometry RGS8-Galphao binding, fluorescence; at 10 µM; actives lie on both sides
# [7] = molecular target: Guanine nucleotide-binding protein G(o) subunit alpha (Homo sapiens) (UniProt P09471); assay: RGS7-Galphao binding modulators, confirmation, biochemical, multiplexed bead flow cytometry, single concentration (AID 1837; in the data active = response below about 75% or above about 130%; inactive = in between;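 note: fluorescent Galphao activated with GDP and aluminum fluoride binding bead-coupled RGS7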); settings: bead-based flow cytometry RGS7-Galphao binding; at 10 µM; actives lie on both sides
# [8] = molecular target: Regulator of G-protein signaling 16 (Homo sapiens) + Guanine nucleotide-binding protein G(o) subunit alpha (Homo sapiens) (UniProt O15492+P09471); assay: modulators of RGS16-Galphao protein binding, confirmation, biochemical, single concentration, multiplexed bead flow cytometry (AID 1838; in the data active = response below about 74% or above about 130%; inactive = in between;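 note: Galphao activated as the GDP aluminium fluoride complex binding bead-coupled RGS16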); settings: bead-based flow cytometry, at 10 µM, actives lie on both sides
# [9] = molecular target: Guanine nucleotide-binding protein G(o) subunit alpha (Homo sapiens) (UniProt P09471); assay: modulators of RGS4-Galphao protein binding, confirmation, biochemical, single concentration, multiplexed bead flow cytometry (AID 1840; in the data active = binding response below about 74% or above about 130%; inactive = in between); settings: at 10 µM, actives lie on both sides
# [10] = molecular target: Guanine nucleotide-binding protein G(o) subunit alpha (Homo sapiens) + Regulator of G-protein signaling 19 (Homo sapiens) (UniProt P09471+P49795); assay: regulators of RGS19-Galphao binding, confirmation, biochemical, single point, multiplexed bead flow cytometry (AID 1841; in the data active = response below about 50% or above about 160%; inactive = in between;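 note: 100% = no compound control and 0% = blank background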); settings: bead-based flow cytometry RGS19-Galphao binding; at 10 µM; actives lie on both sides
# [11] = yeast TOR pathway RPL19A-GFP modulators, primary screen, cell-based, S. cerevisiae, multiplex flow cytometry (AID 1862; in the data active = percent of DMSO control GFP below about 86%;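 note: lower values mimic rapamycin by blocking the RPL19A rise seen in DMSO cells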); settings: S. cerevisiae RPL19A-GFP strain, flow cytometry fluorescence, 3 h; at 10 µM; stronger effect = lower value
# [12] = modulators of MEP2-GFP levels in yeast, primary screen, S. cerevisiae, multiplex flow cytometry (AID 1867;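 active = GFP response, as percent of the DMSO control, above the screen-wide mean plus 3 SD, about 139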;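 note: median GFP channel fluorescence of barcode-gated MEP2-GFP cells measured by flow cytometry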); settings: S. cerevisiae MEP2-GFP strain, 3 h, at 10 µM, stronger effect = higher value, 100% means same as DMSO wells
# [13] = modulators of CIT2-GFP expression in yeast, primary screen, S. cerevisiae, GFP fusion, multiplex flow cytometry (AID 1870;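 active = percent response above a set limit, the screen-wide mean plus 3 SD, cut at about 130% in these data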;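 note: barcoded CIT2-GFP strain pooled with four other GFP strains with rapamycin as positive control; median GFP fluorescence per well over plate mean of DMSO wells so 100% = DMSO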); settings: 3 h, at 10 µM, stronger effect = higher value
# [14] = modulators of LAP4-GFP expression in yeast, primary screen, S. cerevisiae, multiplex flow cytometry (AID 1873;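 active = GFP signal, as percent of the solvent control, above the screen mean plus 3 SD, about 149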); settings: 3 h, at 10 µM, stronger effect = higher value
# [15] = modulators of AGP1-GFP expression in yeast TOR pathway, primary screen, cell-based, multiplex flow cytometry, S. cerevisiae (AID 1887;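 active = GFP signal above the screen-wide mean plus 3 SD, that is over about 124.5% of the solvent control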;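 note: AGP1-GFP fusion strain of S. cerevisiae within a five-strain barcoded multiplex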); settings: 3 h, at 10 µM, stronger effect = higher value
# [16] = RPL19A-GFP modulators, yeast TOR pathway, confirmation, cell-based, S. cerevisiae, flow cytometry, cherry picks, mother/daughter gates (AID 2270;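 active = GFP response below 50% of the DMSO control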); settings: S. cerevisiae RPL19A-GFP strain, 3 h, at 10 µM, stronger effect = lower value, 100 = same GFP as DMSO wells
# [17] = LAP4-GFP expression modulators in yeast, confirmation, cell-based, cherry picks, flow cytometry, mother/daughter gates (AID 2271);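 note: ratio of sample to DMSO plate mean so 100% equals DMSO level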; settings: S. cerevisiae LAP4-GFP strain, 3 h, at 10 µM, stronger effect = higher value, 100 means same as DMSO control
# [18] = modulators of MEP2-GFP levels in yeast, confirmation, S. cerevisiae, flow cytometry GFP, cherry picks (AID 2272;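 active = GFP response above 150% of the DMSO control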;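 note: ratio of well signal to plate DMSO mean so 100% equals DMSO level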); settings: S. cerevisiae MEP2-GFP strain, 3 h, at 10 µM, stronger effect = higher value
# [19] = modulators of CIT2-GFP expression in yeast, confirmation, S. cerevisiae, GFP fusion, cherry picks, mother/daughter gates (AID 2274;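 active = GFP response above 150% of the DMSO level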); settings: S. cerevisiae CIT2-GFP strain, flow cytometry, 3 h, at 10 µM, stronger effect = higher value
# [20] = inhibitors of CD8+ T cell-vesicle binding, pilot screen, LFA-1/ICAM-1 modulator project, MLPCN validation set, flow cytometry (AID 2523;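 active = response below a set limit, under 55% cells CD8-positive and vesicle-bound, and CD8 cells' 90th-percentile brightness under 279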;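 for vesicle binding response: mean PE anti-B7-1 fluorescence of CD8+ cells relative to row control; 100% = QL9-loaded vesicles with DMSO vehicle in the same plate row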); settings: 2C mouse CD8+ T cells, at 7 µM, stronger effect = lower value; double positive events: measured here: CD8+/vesicle+ event percentage
# [21] = measured here: daughter cell gate
# [22] = measured here: mother cell gate
# [23] = measured here: daughter cell gate response
# [24] = measured here: mother cell gate response
# Guanine nucleotide-binding protein G(o) subunit alpha (Homo sapiens), sequence (P09471 whole entry, looked up): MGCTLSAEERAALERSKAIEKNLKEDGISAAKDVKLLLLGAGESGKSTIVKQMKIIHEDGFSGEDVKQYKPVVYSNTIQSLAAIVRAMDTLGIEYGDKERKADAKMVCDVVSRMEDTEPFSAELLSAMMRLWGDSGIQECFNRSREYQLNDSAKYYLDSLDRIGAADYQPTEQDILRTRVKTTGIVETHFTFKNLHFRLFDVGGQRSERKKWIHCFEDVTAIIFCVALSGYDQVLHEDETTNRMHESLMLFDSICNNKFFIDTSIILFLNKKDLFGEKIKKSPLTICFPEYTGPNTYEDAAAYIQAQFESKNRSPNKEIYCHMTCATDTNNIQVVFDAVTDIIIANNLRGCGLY
# Guanine nucleotide-binding protein G(o) subunit alpha (Homo sapiens) + Regulator of G-protein signaling 19 (Homo sapiens), sequence (P09471 whole entry, looked up): as above
# Guanine nucleotide-binding protein G(o) subunit alpha (Homo sapiens) + Regulator of G-protein signaling 19 (Homo sapiens), sequence (P49795 whole entry, looked up): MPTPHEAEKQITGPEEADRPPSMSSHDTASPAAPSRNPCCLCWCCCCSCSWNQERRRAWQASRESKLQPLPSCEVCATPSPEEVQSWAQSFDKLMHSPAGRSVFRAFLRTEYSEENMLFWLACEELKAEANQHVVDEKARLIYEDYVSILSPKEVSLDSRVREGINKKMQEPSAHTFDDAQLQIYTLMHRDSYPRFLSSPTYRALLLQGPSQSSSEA
# Regulator of G-protein signaling 16 (Homo sapiens) + Guanine nucleotide-binding protein G(o) subunit alpha (Homo sapiens), sequence (O15492 whole entry, looked up): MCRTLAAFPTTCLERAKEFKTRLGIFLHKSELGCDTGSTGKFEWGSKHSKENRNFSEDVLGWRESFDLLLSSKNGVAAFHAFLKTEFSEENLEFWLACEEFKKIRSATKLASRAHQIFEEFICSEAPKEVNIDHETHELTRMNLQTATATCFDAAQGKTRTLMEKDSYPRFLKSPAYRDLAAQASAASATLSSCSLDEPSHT
# Regulator of G-protein signaling 16 (Homo sapiens) + Guanine nucleotide-binding protein G(o) subunit alpha (Homo sapiens), sequence (P09471 whole entry, looked up): as the sequence (P09471 whole entry, looked up) above
compound,measurement,setting,value
N#Cc1nc(COc2ccc(-c3ccccc3)cc2)oc1NCc1cccnc1,RGS16–Galpha-o binding response,[1],0%
same,RGS19–Galpha-o binding response,[2],78.7%
same,RGS7–Galpha-o binding response,[3],202%
same,RGS8–Galpha-o binding response,[4],167%
same,inhibition,[5],6.8% (inactive)
same,binding response (% of control),[6],156% [activator] (active)
same,response (percent of control binding),[7],517% [activator] (active)
same,response (% of control binding),[8],364% [activator] (active)
same,binding response (% of control),[9],376% [activator] (active)
same,response (percent of control binding),[10],565% (active)
O=C(Nc1cccc(-c2nc3ccccc3[nH]2)c1)c1ccc(C(=O)Nc2cccc(-c3nc4ccccc4[nH]3)c2)cc1,RGS16–Galpha-o binding response,[1],219%
same,RGS19–Galpha-o binding response,[2],436%
same,RGS7–Galpha-o binding response,[3],495%
same,RGS8–Galpha-o binding response,[4],112%
same,inhibition,[5],1% (inactive)
same,binding response (% of control),[6],104% (inactive)
same,response (percent of control binding),[7],126% [activator] (active)
same,response (% of control binding),[8],131% [activator] (active)
same,binding response (% of control),[9],108% (inactive)
same,response (percent of control binding),[10],217% (active)
C=CCn1c(Cn2nnc3ccccc32)nnc1SCC(=O)N/N=C/c1cc(Br)cc(OC)c1O,RGS16–Galpha-o binding response,[1],-35.2%
same,RGS19–Galpha-o binding response,[2],144%
same,RGS7–Galpha-o binding response,[3],-19.4%
same,RGS8–Galpha-o binding response,[4],5.17%
CC(NCCc1ccc(O)cc1)C(O)c1ccc(O)cc1 (configuration not stated),percent of DMSO control GFP,[11],92.4% (inactive)
same,GFP response vs DMSO,[12],144% (active)
same,percent response of DMSO control,[13],91.3% (inactive)
same,GFP response vs DMSO,[14],80.9% (inactive)
same,"GFP response, % of DMSO",[15],93.1% (inactive)
same,GFP response vs DMSO,[16],93% (inactive)
same,GFP response vs DMSO,[16]; [21],91.6%
same,GFP response vs DMSO,[16]; [22],94.1%
same,GFP response relative to DMSO,[17],97.9% (inactive)
same,GFP response relative to DMSO,[17]; [23],96%
same,GFP response relative to DMSO,[17]; [24],98.3%
same,GFP response vs DMSO,[18],100% (inactive)
same,"GFP response, % of DMSO",[19],101% (inactive)
same,"GFP response, % of DMSO",[19]; [21],101%
same,"GFP response, % of DMSO",[19]; [22],103%
same,double positive events,[20],59%
same,vesicle binding response,[20],174% (inactive)
CC(=O)[C@H]1CC[C@H]2[C@@H]3CCC4=CC(=O)CC[C@]4(C)[C@H]3CC[C@]12C,percent of DMSO control GFP,[11],100% (inactive)
same,GFP response vs DMSO,[12],108% (inactive)
same,percent response of DMSO control,[13],98.6% (inactive)
same,GFP response vs DMSO,[14],94.8% (inactive)
same,"GFP response, % of DMSO",[15],104% (inactive)
same,GFP response vs DMSO,[16],99.9% (inactive)
same,GFP response vs DMSO,[16]; [21],99.3%
same,GFP response vs DMSO,[16]; [22],100%
same,GFP response relative to DMSO,[17],100% (inactive)
same,GFP response relative to DMSO,[17]; [23],97.9%
same,GFP response relative to DMSO,[17]; [24],101%
same,GFP response vs DMSO,[18],99.5% (inactive)
same,"GFP response, % of DMSO",[19],97.8% (inactive)
same,"GFP response, % of DMSO",[19]; [21],96.4%
same,"GFP response, % of DMSO",[19]; [22],98%
same,double positive events,[20],64%
same,vesicle binding response,[20],119% (inactive)
O=c1[nH]cc(F)c(=O)[nH]1,percent of DMSO control GFP,[11],90.9% (inactive)
same,GFP response vs DMSO,[12],119% (inactive)
same,percent response of DMSO control,[13],127% (active)
same,GFP response vs DMSO,[14],77% (inactive)
same,"GFP response, % of DMSO",[15],104% (inactive)
same,GFP response vs DMSO,[16],83.5% (inactive)
same,GFP response vs DMSO,[16]; [21],82.3%
same,GFP response vs DMSO,[16]; [22],85.4%
same,GFP response relative to DMSO,[17],90% (inactive)
same,GFP response relative to DMSO,[17]; [23],88.8%
same,GFP response relative to DMSO,[17]; [24],93%
same,GFP response vs DMSO,[18],101% (inactive)
same,"GFP response, % of DMSO",[19],88.5% (inactive)
same,"GFP response, % of DMSO",[19]; [21],87.3%
same,"GFP response, % of DMSO",[19]; [22],89.8%
same,double positive events,[20],52.4%
same,vesicle binding response,[20],223% (inactive)
CC(=O)OCC(=O)[C@@]1(O)CC[C@H]2[C@@H]3CCC4=CC(=O)CC[C@]4(C)[C@H]3[C@@H](O)C[C@@]21C,percent of DMSO control GFP,[11],101% (inactive)
same,GFP response vs DMSO,[12],104% (inactive)
same,percent response of DMSO control,[13],96.6% (inactive)
same,GFP response vs DMSO,[14],97.3% (inactive)
same,"GFP response, % of DMSO",[15],103% (inactive)
same,GFP response vs DMSO,[16],95.8% (inactive)
same,GFP response vs DMSO,[16]; [21],97.1%
same,GFP response vs DMSO,[16]; [22],97.7%
same,GFP response relative to DMSO,[17],96.7% (inactive)
same,GFP response relative to DMSO,[17]; [23],99.2%
same,GFP response relative to DMSO,[17]; [24],95.1%
same,GFP response vs DMSO,[18],100% (inactive)
same,"GFP response, % of DMSO",[19],99.7% (inactive)
same,"GFP response, % of DMSO",[19]; [21],101%
same,"GFP response, % of DMSO",[19]; [22],98.5%
same,double positive events,[20],62.5%
same,vesicle binding response,[20],4910% (inactive)
